Assay [1] is described as follows: signal quenchers or enhancers, Cy5 substrate/SSB – biochemical, NIH Clinical Collection, E. coli SSB, artefact control for HCV NS3 helicase inhibitor project (AID 743268). Particulars: Cy5-oligo bound E. coli SSB, fluorescence interference.
For assay [2], the system named is Hepatitis C virus NS3 helicase. The assay is described as follows: blockers of NS3h binding to DNA – biochemical, fluorescence polarization, NIH Clinical Collection, primary screen (AID 743270). The settings on record: NS3 helicase binding to Cy5-dT15 DNA, stronger effect = higher value, concentration not given here.
Assay [3] deals with Single-stranded DNA-binding protein (Escherichia coli (strain K12)) (UniProt P0AGE0). As to the kind of experiment: SSB-ssDNA binding inhibitors – biochemical, fluorescence polarization, NIH Clinical Collection, counter-screen for HCV NS3 helicase inhibitor project (AID 743271; in the data active = inhibition above about 28%). The settings on record: E. coli SSB-DNA binding, stronger effect = higher value, concentration not given here.

A short description of assay [4]: compounds distorting NS3 helicase fluorescence signal – biochemical, NIH Clinical Collection, artefact control for HCV NS3 helicase inhibitor project (AID 743272).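 Also: HCV NS3 helicase with a Cy5 labelled single stranded DNA probe.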 Particulars: fluorescence interference counterscreen, HCV NS3 helicase assay; stronger effect = lower value.
Assay [5] in a line: Wnt pathway potentiators raising nuclear beta-catenin – imaging, WNT3A-conditioned medium, mouse C2C12, NPC library, primary screen (AID 1117326; in the data active = nuclear beta-catenin stimulation mostly above about 4.2%, no sharp cut-off; inactive = mostly below about 10%). Particulars: stronger effect = higher value.
The nature of assay [6]: stimulators of insulin release from INS-1E, primary screen, cell-based, 5 mM glucose, NPC library (AID 1117329;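 active = compound raises insulin release from rat beta cells at 5 mM glucose, no numeric limit stated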). Particulars: rat INS-1E insulin secretion, at 10 µM, stronger effect = higher value.
A short description of assay [7]: growth inhibition of GSK3B-pretreated HCT116 cells – cell-based, CellTiter-Glo, 0.2 to 20 µM (AID 1117336;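 active = compounds lowering colon cancer cell viability after pretreatment blocking the GSK3B kinase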). Particulars: HCT116 viability after GSK3B inhibitor, at 20 µM, stronger effect = higher value.
The nature of assay [8]: inhibition of endothelial tube formation, primary screen, imaging, VEGF stimulated, CD31 staining, tube area, NPC library (AID 1117340;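 active = compound that reduces growth-factor-driven endothelial tube area in a mixed cell culture, no cutoff stated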). Particulars: VEGF-stimulated ADSC/ECFC co-culture, at 10 µM, stronger effect = higher value.
Assay [9] in a line: GLP1 release stimulators, primary, NCI-H716, NPC library (AID 1117341;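 active = compound raises GLP1 secretion from the human gut endocrine cells, with no numeric limit stated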). Particulars: NCI-H716 cells, at 10 µM, stronger effect = higher value.
A short description of assay [10]: HCT116 colon cancer cell growth inhibition, primary screen, CellTiter-Glo luminescence, NPC library (AID 1117342;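 active = compounds that lower survival of HCT116 colon cancer cells in the luminescence readout, no numeric limit stated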). Particulars: at 20 µM (top of the series).
Assay [11] in a line: reduced SW480 viability measured with CellTiter-Glo, NPC library, primary (AID 1117343;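 active = compounds that lower viability of the colon cancer cells in the luminescence readout, with no numeric limit stated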). Particulars: CellTiter-Glo luminescence; at 20 µM (top of the series).
Assay [12] in a line: NPC library primary testing for decreased DLD-1 cell viability via CellTiter-Glo (AID 1117346;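 active = compounds that lower survival of DLD-1 colon cancer cells in the luminescence readout, no cutoff given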). The settings on record: DLD-1 viability, CellTiter-Glo luminescence; at 20 µM (top of the series).
Assay [13] deals with 6-phosphogluconate dehydrogenase, decarboxylating (Homo sapiens) (UniProt P52209). As to the kind of experiment: inhibition of human phosphogluconate dehydrogenase – biochemical, recombinant enzyme, NADPH absorbance, primary screen (AID 1159550;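 active = at least 20% inhibition of 6-phosphogluconate dehydrogenase activity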). The settings on record: recombinant 6PGD, NADPH absorbance 341 nm; at 10 µM; stronger effect = higher value.
Sequence of 6-phosphogluconate dehydrogenase, decarboxylating (Homo sapiens) (P52209 whole entry, looked up): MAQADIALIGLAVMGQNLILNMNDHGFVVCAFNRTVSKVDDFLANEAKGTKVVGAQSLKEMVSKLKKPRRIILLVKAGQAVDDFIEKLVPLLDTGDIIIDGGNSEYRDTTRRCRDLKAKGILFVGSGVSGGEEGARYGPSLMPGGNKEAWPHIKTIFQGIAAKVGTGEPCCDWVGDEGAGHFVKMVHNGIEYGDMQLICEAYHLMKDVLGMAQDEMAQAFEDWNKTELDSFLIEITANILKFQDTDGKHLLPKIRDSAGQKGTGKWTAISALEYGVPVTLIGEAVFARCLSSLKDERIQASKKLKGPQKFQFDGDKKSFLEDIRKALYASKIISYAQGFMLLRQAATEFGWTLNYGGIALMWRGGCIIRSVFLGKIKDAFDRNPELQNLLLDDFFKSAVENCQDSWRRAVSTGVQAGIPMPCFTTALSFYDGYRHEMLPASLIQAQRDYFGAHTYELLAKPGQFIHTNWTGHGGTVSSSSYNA
Assay [14] in a line: EMT-state selective cytotoxicity in co-culture – imaging, PC-3E GFP, TEM4-18 mCherry, primary screen (AID 1345086;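 active = compounds killing one labelled cell type while sparing the other, by normalised counts and ratio limits, not self-fluorescent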;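 as to all read-outs here: cells exposed to compound for 72 h before imaging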;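 as to red/green cell ratio (normalised): normalised mesenchymal count divided by normalised epithelial count so high means epithelial killing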). Particulars: PC-3E GFP / TEM4-18 mCherry co-culture, imaging cell counts, at 1 µM; for red/green cell ratio (normalised): actives lie on both sides, counts scaled to control wells, 1 = unselective.
The nature of assay [15]: MELAS cybrid and Rieske KO viability enhancers – cell-based, MELAS cybrids, Rieske KO mouse fibroblasts, CellTiter-Glo, primary screen (AID 1508586;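 active = mean z-score across replicates of 1.96 or higher in either the MELAS or the Rieske mutant cell line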;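 also: z relative to plate mean and SD of compound and empty wells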). The settings on record: low glucose.
Assay [16] deals with NAD(+) hydrolase SARM1 (Homo sapiens) (UniProt Q6SZW1). As to the kind of experiment: blocking NAD cleavage by SARM1 SAM-TIR – cell lysate, NAD-Glo luminescence (AID 1508614;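 active = compound whose remaining NAD level is above about 45 nM, limit read from the data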;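 also: higher remaining NAD means stronger inhibition of SARM1 NADase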). Particulars: SAM-TIR HEK293T lysate NADase, at 1 µM, stronger effect = higher value.
Sequence of NAD(+) hydrolase SARM1 (Homo sapiens) (Q6SZW1 whole entry, looked up, the tested form may be a part): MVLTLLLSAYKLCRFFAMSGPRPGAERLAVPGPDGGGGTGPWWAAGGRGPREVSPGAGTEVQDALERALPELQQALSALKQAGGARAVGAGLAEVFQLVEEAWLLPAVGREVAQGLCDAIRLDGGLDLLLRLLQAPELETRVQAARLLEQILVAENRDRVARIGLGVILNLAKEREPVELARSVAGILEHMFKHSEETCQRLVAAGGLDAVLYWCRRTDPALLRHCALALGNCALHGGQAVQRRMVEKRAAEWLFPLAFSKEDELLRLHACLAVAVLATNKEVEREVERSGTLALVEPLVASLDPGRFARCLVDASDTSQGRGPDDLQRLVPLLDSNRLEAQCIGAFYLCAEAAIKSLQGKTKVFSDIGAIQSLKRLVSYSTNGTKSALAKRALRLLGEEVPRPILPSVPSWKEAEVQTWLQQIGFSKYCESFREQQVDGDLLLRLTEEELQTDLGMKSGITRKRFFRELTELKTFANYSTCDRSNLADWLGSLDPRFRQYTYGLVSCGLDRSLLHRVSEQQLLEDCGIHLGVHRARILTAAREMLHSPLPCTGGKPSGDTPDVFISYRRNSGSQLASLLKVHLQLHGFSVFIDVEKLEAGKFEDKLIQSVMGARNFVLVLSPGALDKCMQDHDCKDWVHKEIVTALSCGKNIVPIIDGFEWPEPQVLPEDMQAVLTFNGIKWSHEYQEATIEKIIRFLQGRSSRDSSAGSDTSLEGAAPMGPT
Assay [17] addresses Mitogen-activated protein kinase 7 (Homo sapiens) (UniProt Q13164). As to the kind of experiment: Gal4-ERK5 driven luciferase induction – cell-based, HTS, primary screen (AID 1508626;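 active = luciferase signal above three times the same-plate solvent-only control wells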;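 also: luciferase driven by Gal4-ERK5 fusion binding five Gal4 sites before minimal TATA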). The settings on record: HeLa Gal4-ERK5 transactivation, 18 h, at 5 µM, stronger effect = higher value.
A further assay concerns F380Y. The assay is described as follows: BK channel mutant inhibitors and activators – cell-based, U2OS BacMam, thallium flux, beta subunits, selectivity assay, profiling panel (AID 1259406;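 active = thallium flux through the channel raised or lowered by more than 3 SD from vehicle-only wells, actives on both sides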;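 also: initial slope of Thallos dye fluorescence rise after thallium is added; log ratio against the mean of 0.3% DMSO vehicle wells on the same plate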). Particulars: U2OS BacMam BK variants, at 30 µM.
Assay [18] is described as follows: P. berghei load reduction in hepatocytes – cell-based, HepG2, luciferase luminescence, HepG2 viability, primary screen (AID 624349; in the data active = parasite load remaining mostly below about 12%, no sharp cut-off; inactive = mostly above about 10%;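 also: 100% = mean of DMSO negative control wells on the same plate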). Particulars: P. berghei liver stage in HepG2, luciferase luminescence, concentration not given here; parasite load remaining: stronger effect = lower value; viability: measured here: HepG2 viability without parasites.
A short description of assay [19]: viability loss with induced miR-34 in A549 – imaging, A549 dox-inducible miR-34, nuclei and caspase counts, primary screen (AID 1347080;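 active = compounds whose cell count with miR-34 switched on is under 0.7 times the count with it off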). Particulars: A549 miR-34 inducible, Hoechst nuclei count, 48 h.
Setting [20] is: measured here: epithelial PC-3E GFP cell survival.
Setting [21] is: measured here: mesenchymal TEM4-18 mCherry cell survival.
[22] abbreviates: MELAS cybrid survival, CellTiter-Glo 48 h, stronger effect = higher value.
The mark [23] stands for this setting: Rieske KO mouse fibroblast survival, CellTiter-Glo 72 h.
[24] abbreviates: stronger effect = lower value, cell number ratio, induced over uninduced.
The mark [25] stands for this setting: measured here: relative caspase fold change +Dox/-Dox.
Setting [26] is: measured here: total cells with miR-34 induction, stronger effect = lower value.
The mark [27] stands for this setting: measured here: total cells without miR-34 induction.

Where “and” joins values, the source holds several entries; their conditions need not be identical. Equal values may be shown once. Calls of active or inactive are those of the source. Unless noted, no rule for the calls is given here.

Sequence of Mitogen-activated protein kinase 7 (Homo sapiens) (Q13164 whole entry, looked up, the tested form may be a part): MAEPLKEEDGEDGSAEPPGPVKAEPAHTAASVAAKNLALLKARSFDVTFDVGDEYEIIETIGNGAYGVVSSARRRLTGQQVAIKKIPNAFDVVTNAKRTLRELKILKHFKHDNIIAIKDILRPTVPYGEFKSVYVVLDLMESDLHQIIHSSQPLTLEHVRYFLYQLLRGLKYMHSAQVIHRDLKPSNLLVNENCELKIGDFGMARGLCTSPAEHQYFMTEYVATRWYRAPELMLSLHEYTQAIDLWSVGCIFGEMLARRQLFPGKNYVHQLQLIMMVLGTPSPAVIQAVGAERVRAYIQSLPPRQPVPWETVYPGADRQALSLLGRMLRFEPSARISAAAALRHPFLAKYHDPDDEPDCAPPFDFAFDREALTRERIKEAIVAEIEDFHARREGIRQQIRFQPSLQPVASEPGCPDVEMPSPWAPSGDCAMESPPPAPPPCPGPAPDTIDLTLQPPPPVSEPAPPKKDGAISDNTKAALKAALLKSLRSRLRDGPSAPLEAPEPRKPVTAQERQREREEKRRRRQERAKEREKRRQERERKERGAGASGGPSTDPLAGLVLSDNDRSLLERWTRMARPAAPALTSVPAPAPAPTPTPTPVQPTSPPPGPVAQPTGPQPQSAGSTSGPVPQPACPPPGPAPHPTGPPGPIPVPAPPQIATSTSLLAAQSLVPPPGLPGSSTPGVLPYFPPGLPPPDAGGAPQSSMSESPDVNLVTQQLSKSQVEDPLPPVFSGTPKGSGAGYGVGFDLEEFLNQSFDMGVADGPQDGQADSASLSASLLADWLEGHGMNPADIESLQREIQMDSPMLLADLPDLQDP

For `Fc1ccc([C@@H]2CCNC[C@H]2COc2ccc3c(c2)OCO3)cc1`, the fluorescence ratio was 1 (inactive) in assay [1] and 0.99 (inactive) in assay [4]. In addition, the inhibition in assay [2] is -1.19% (inactive); in assay [3], -1.64% (inactive); in assay [13] it was -2.44% (inactive). Besides, the nuclear beta-catenin stimulation was 2.2% (inactive) in assay [5] (at 10 µM) and 2.8% in assay [5] (stimulation, at 2 µM). Also, the insulin secretion stimulation in assay [6] is 11.8% (inactive). Besides, the viability decrease in assay [7] is -148% (inactive). For the same compound, in [8], the tube area decrease was 46.2% (active). In assay [9], the GLP1 secretion stimulation was 1.4% (inactive). For the same compound, the inhibition of viability in assay [10] is 28.1% (inactive). For the same compound, the viability decrease (inhibition) is 23% (inactive) in assay [11] and 19.7% (inactive) in [12]. Further, the red/green cell ratio (normalised) in assay [14] is 0.99 (inactive). Also, the values for the normalised cell number in assay [14] (setting [20]) and in assay [14] (setting [21]) were 0.48 and 0.47, respectively. The z-score in assay [15] (setting [22]) was -0.279 (inactive) and -0.953 (inactive); in [15] (setting [23]), -0.644 and -0.322. Further, the remaining NAD in assay [16] was 10 nM (inactive). The luciferase signal in [17] was 168 AU (inactive).

As for `NC(N)=NC(=O)c1nc(Cl)c(N)nc1N`, the fluorescence ratio in assay [1] is 0.95 (inactive); in assay [4], 0.9 (inactive). Further, the inhibition in assay [2] was 6.73% (inactive); in assay [3], 13.8% (inactive); in assay [13], 7.13% (inactive). Also, the nuclear beta-catenin stimulation was 0.7% (inactive) in assay [5] (at 10 µM) and -2% in assay [5] (stimulation, at 2 µM). Also, the insulin secretion stimulation in assay [6] was 4.35% (inactive). Moreover, the viability decrease in assay [7] was 3.2% (inactive). Also, the tube area decrease in assay [8] was 1.1% (inactive). In addition, in [9], the GLP1 secretion stimulation is 2% (inactive). Besides, in assay [10], the inhibition of viability is 3% (inactive). The viability decrease (inhibition) in [11] is 1.8% (inactive); in assay [12] it was -11.5% (inactive). The red/green cell ratio (normalised) in assay [14] is 0.85 (inactive). The normalised cell number in assay [14] (setting [20]) turned out to be 1.29; in assay [14] (setting [21]), 1.1. Also, the z-score in [15] (setting [22]) was -0.14 (inactive) and -0.352 (inactive) and 0.738 (inactive); in assay [15] (setting [23]) it was 0.245 and 0.664 and 0.681. For the same compound, the remaining NAD in assay [16] was 10 nM (inactive). Further, the luciferase signal in assay [17] was 44 AU (inactive). In the assay on F380Y, the log fold change Tl+ flux was -0.00821 (inactive).

Take `CC(=O)O[C@]1(C(C)=O)CC[C@H]2[C@@H]3C=C(C)C4=CC(=O)CC[C@]4(C)[C@H]3CC[C@@]21C`: the parasite load remaining in assay [18] was 111% (inactive) and 60.7% (inactive) and 27.2% (inactive). In addition, the viability in assay [18] is 93.3% and 69.6% and 81%. Further, the fluorescence ratio was 1.01 (inactive) in assay [1] and 0.98 (inactive) in assay [4]. Moreover, the values for the inhibition in [2], in [3] and in [13] were 3.56% (inactive), 3.75% (inactive) and -2.23% (inactive), respectively. Further, the nuclear beta-catenin stimulation was 2.7% (inactive) in assay [5] (at 10 µM) and 1.9% in [5] (stimulation, at 2 µM). The insulin secretion stimulation in assay [6] was 0.1% (inactive). Further, the viability decrease in [7] was -86.9% (inactive). Moreover, the tube area decrease in assay [8] was -10.2% (inactive). Further, the GLP1 secretion stimulation in assay [9] was 0% (inactive). For the same compound, the inhibition of viability in assay [10] is 46.5% (inactive). For the same compound, the viability decrease (inhibition) in assay [11] was 59.6% (active); in assay [12], 22.4% (inactive). Further, the fold change in assay [19] (setting [24]) is 0.793 (inactive) and 0.839 (inactive); in assay [19] (setting [25]) it was 1.65 and 1.15. Also, the cell count in assay [19] (setting [26]) is 7300 and 6980; in assay [19] (setting [27]), 9200 and 8320. Moreover, the z-score is -0.444 (inactive) and 0.0969 (inactive) in assay [15] (setting [22]); -0.239 and -0.33 in assay [15] (setting [23]). For the same compound, in [16], the remaining NAD was 10 nM (inactive). Further, in [17], the luciferase signal is 52 AU (inactive). Further, the log fold change Tl+ flux in the assay on F380Y was 0.00819 (inactive).

For `CC(=O)OCC(=O)[C@@]12OC(C)(C)O[C@@H]1C[C@H]1[C@@H]3C[C@H](F)C4=CC(=O)C=C[C@]4(C)[C@@]3(F)[C@@H](O)C[C@@]12C`, the parasite load remaining in [18] was 84.8% (inactive) and 108% (inactive). For the same compound, the viability in [18] was 105% and 96.2%. Further, the fluorescence ratio in assay [1] is 1.05 (inactive); in assay [4] it was 1.01 (inactive). Besides, the inhibition in assay [2] is 4.09% (inactive); in assay [3], -1.24% (inactive); in assay [13], -0.585% (inactive). For the same compound, the nuclear beta-catenin stimulation in assay [5] (at 10 µM) is 1.1% (inactive); in assay [5] (stimulation, at 2 µM), 2.1%. In addition, the insulin secretion stimulation in [6] was 0.2% (inactive). Also, the viability decrease in [7] was -25.9% (inactive). For the same compound, in assay [8], the tube area decrease is 30.9% (inactive). For the same compound, the GLP1 secretion stimulation in assay [9] was 0.7% (inactive). Moreover, in assay [10], the inhibition of viability was 20.4% (inactive). Further, the viability decrease (inhibition) in assay [11] was -2.3% (inactive); in assay [12], -3.8% (inactive). Also, the fold change in assay [19] (setting [24]) was 0.945 (inactive) and 0.813 (inactive); in assay [19] (setting [25]) it was 2.11 and 1.02. In addition, the cell count in [19] (setting [26]) is 7270 and 6260; in assay [19] (setting [27]), 7700 and 7690. For the same compound, the z-score in assay [15] (setting [22]) was 0.454 (inactive); in assay [15] (setting [23]), 1.02. Further, the remaining NAD in assay [16] was 10 nM (inactive). Moreover, the luciferase signal in [17] was 260 AU (active). The log fold change Tl+ flux in the assay on F380Y is 0.00343 (inactive).

These data come from PubChem BioAssay.
